Assay outcomes: PubChem BioAssay, several laboratories
In the library only some 3.3% were active in any assay of this set; here they are far more common.
Gli-Sufu block = blocks Gli-Sufu signaling in a luciferase reporter | Sufu-KO-LIGHT fibroblasts, Gli luciferase reporter luminescence | inhibition, % at 5 µM | 340,000 tested, 0.74% active;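 active = inhibition above about 55%, limit read from the data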;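 note: 0% = DMSO-treated cells and 100% = wells with medium but no cells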
Jurkat NFkB inh = inhibitors of the PMA/ionomycin-induced NF-kB reporter in Jurkat cells. PMA/ionomycin-induced NF-kB luciferase reporter, luminescence. inhibition, % at 4 µM. 330,000 tested, 0.53% active; in the data active = inhibition above about 50%
SMARCA2 activ = SMARCA2 function activation, primary screen. MG213 cells, MMTV-luciferase reporter, dexamethasone, overnight. activation, % at 9.1 µM. 370,000 tested, 1% active; in the data active = activation above about 7.8%;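 note: 0% = vehicle wells and 100% = reference activator wells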
697 NFkB inh = inhibitors of the PMA/ionomycin-induced NF-kB reporter in 697 B cells; 697 B-cell NF-kB luciferase reporter, 16 h; inhibition, % at 4 µM; 330,000 tested, 0.33% active; in the data active = inhibition above about 35%
esBAF inh = SWI/SNF esBAF complex inhibition | reporter increase, % at 12.5 µM | 350,000 tested, 2% active | mouse ES cells, Bmi1-luciferase knock-in reporter, 24 h; 100% = twice the neutral-well signal; in the data active = activation above about 40%;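 note: 0% = median of the plate's neutral control wells and 100% = double that signal; a rise in the Bmi1 reporter signal indicates esBAF inhibition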
Gli antag conf = confirmation of Gli-SUFU pathway antagonists; shares compounds with Gli-Sufu block; Sufu-KO-LIGHT cells, Gli luciferase reporter, luminescence; inhibition, % at 5 µM; 2,500 tested, 40% active; AID 602428;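 active = mean inhibition at 5 µM reaching about 45%, limit read from the data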;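 note: plate controls were DMSO-treated cells for no effect and wells lacking cells for full effect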
SufuKO cytotox = cytotoxicity counter-screen for Gli-SUFU antagonists | shares compounds with Gli-Sufu block | Sufu-KO-LIGHT cells cytotoxicity, ATP luminescence | cytotoxicity, % at 5 µM | 2,500 tested, 32% active | AID 651994;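 active = mean cytotoxicity at 5 µM above about 25%, limit read from the data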;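 note: cells exposed to compound overnight for roughly 16 to 18 hours; plate controls were DMSO wells with cells for no effect and medium without cells for full effect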
Wnt3a counter = counter-screen for Gli-SUFU antagonists: Wnt3a reporter inhibition | shares compounds with Gli-Sufu block | Wnt-LIGHT cells, Wnt3a-driven luciferase reporter, luminescence | inhibition, % at 6.25 µM | 2,500 tested, 20% active;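 active = mean inhibition above about 25%, limit read from the data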
* marks the source's active call; other numbers are inactive results; nt = no result shown.

SMILES	Gli-Sufu block	Jurkat NFkB inh	SMARCA2 activ	697 NFkB inh	esBAF inh	Gli antag conf	SufuKO cytotox	Wnt3a counter
O=C(NCc1ccccn1)[C@H]1[C@H](CO)[C@H]2Cn3c(cccc3=O)[C@H]2N1CCc1ccccc1	nt	nt	nt	nt	1	nt	nt	nt
O=S(=O)(c1cc(Br)ccc1Br)N1CCCCCC1	56*	4	-1	7	-7	14	12	9
C[C@H]1CCCCO[C@H](CN(C)CC2CCCCC2)[C@@H](C)CN([C@@H](C)CO)C(=O)c2cc(NC(=O)c3ccncc3)ccc2O1	nt	nt	nt	nt	-8	nt	nt	nt
Cc1ccccc1-n1c(=O)cc(N2CCc3ccccc32)[nH]c1=O	63*	14	-1	0	-10	29	-11	-4
CCc1ccc(CNC(=O)CCCC(=O)n2nc(C)c3ccccc32)cc1	57*	-2	-2	-18	-2	17	23	4
COc1ccc(CCNc2ncnc3cc(OC)c(OC)cc23)cc1OC	44	nt	-2	nt	-17	nt	nt	nt
CC1=C(C(=O)OC2CCCCC2)C(c2ccc(O)cc2)NC(=O)N1 (stereo not given)	96*	11	2	10	-9	24	5	-11
Cc1noc(C)c1NC(=O)Nc1ccc2c(c1)C(=O)N([C@@H](C)CO)C[C@H](C)[C@@H](CN(C)S(=O)(=O)c1cn(C)cn1)O2	nt	nt	nt	nt	-1	nt	nt	nt
CCOC(=O)c1ccc(N2C(=O)c3n[nH]c(-c4ccco4)c3C2c2cccc([N+](=O)[O-])c2)cc1 (stereo not given)	99*	1	-3	-8	-4	17	4	-21
Cc1ccc(C(=O)NC(=S)/C=C2\N(C)c3ccccc3C2(C)C)cc1	77*	41	-5	-4	nt	27	12	-10
COc1ccc(CCN2CC(C(=O)NCCc3ccc(C(F)(F)F)cc3)CCC2=O)cc1 (stereo not given)	52	-17	0	-23	-5	9	17	-53
O=S(=O)(Nc1nc2ccccc2nc1NCc1ccco1)c1ccc(Cl)cc1	-19	0	1	-14	-1	nt	nt	nt
CCN(CC)S(=O)(=O)c1ccc(S(=O)(=O)Nc2c(C)nn(C)c2C)cc1	65*	32	-5	-60	nt	54*	18	25*
COc1ccc(/C=C/C(=O)NC(C)(C)C)cc1S(=O)(=O)N1CCOCC1	2	-7	-1	3	nt	nt	nt	nt
CCCCNC(=S)N(C)/N=C/c1ccc2c(c1)OCO2	99*	-30	-3	-23	nt	21	23	8
Cc1nc(-c2ccc(NC(=O)c3ccccc3Br)cc2)cs1	-80	-108	3	-138	nt	nt	nt	nt
Fc1ccc(Cn2ccc(-c3cnc(-c4ccccc4)s3)n2)cc1	-54	-41	0	-81	nt	nt	nt	nt
c1ccc(CSc2nc3ccccc3[nH]2)cc1	-86	-129	2	-140	-29	nt	nt	nt
Oc1ccc(Nc2ncnc3ccccc23)cc1	-11	-10	-2	-18	3	nt	nt	nt
CN1C(=O)c2cc(NC(=O)Cc3cccs3)ccc2OC[C@@H]2O[C@@H](CC(=O)NCc3ccc(-c4ccccc4)cc3)CC[C@H]21	nt	nt	nt	nt	-10	nt	nt	nt
CO[C@@H]1CN(C)C(=O)c2cc(NC(=O)C3CCOCC3)ccc2OC[C@@H](C)N(CC2CCCCC2)C[C@H]1C	nt	nt	nt	nt	1	nt	nt	nt
COc1ccc(S(=O)(=O)N(C)C[C@H]2Oc3ccc(NC(=O)CCCCCC(=O)Nc4ccccc4N)cc3CC(=O)N([C@@H](C)CO)C[C@H]2C)cc1	nt	nt	nt	nt	-7	nt	nt	nt
C[C@@H]1CN([C@H](C)CO)C(=O)Cc2cc(NC(=O)c3ccncc3)ccc2O[C@H]1CN(C)Cc1ccc(C(=O)O)cc1	nt	nt	nt	nt	6	nt	nt	nt
